# AMA1-RON2 inh – qHTS for Inhibitors of AMA1-RON; Towards Development of Antimalarial Drug Lead: Primary Screen | Plasmodium falciparum AMA1 (3D7) - RON2 peptide interaction | AlphaScreen AMA1-biotinylated RON2 peptide binding | Potency, µM (top dose mostly 58.2 µM), for inactives: at the top dose activity change, negative = inhibition, most hits filed as inhibitors | 0.2% of 360,000 active | AID 720542, 2013;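 further: potency means the concentration at half of the fitted maximal effect; 0% = vehicle wells and -100% = peptide control; nearly all actives have a fitted effect of over 45% in size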
#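 AMA1 (3D7) with his tag at 25 nM final met compounds first, then biotinylated RON2 peptide at 25 nM; detection used donor plus acceptor beads, 10 µg/mL apiece, read by AlphaScreen after 30 min at room temperature.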
# HCV inhibitor – qHTS Assay for Inhibitors of Hepatitis C Virus (HCV) | Huh7.5.1 HCVcc-Cre infection, luciferase reporter, 44 h | Potency, µM (highest dose often 41.8 µM), without a hit: top-dose activity change, negative = inhibition, usual class: inhibitors | 3.4% of 340,000 active; further: potency means the concentration at half of the fitted maximal effect; on the % scale 0 is the no-effect control and ±100 the full control effect
#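 Reporter virus HCVcc-Cre (~0.5 moi) infects cells exposed to compound; seeding density 1,000 cells/well with 4 h settling beforehand. Luminescence, 15 sec read, taken 44 h post-infection following a 15 min RT substrate incubation.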
# CHX counter – Cycloheximide Counterscreen for Small Molecule Inhibitors of Shiga Toxin; cell reporter, cycloheximide protein synthesis inhibition counterscreen; max response, %; 12% of 300,000 active; AID 2314, 2010; in the data active means max response mostly above about 13%, no sharp cut-off; inactive means mostly below about 14%; further: read at 38.3 µM for the half of the compounds with a filed dose; 0% is about no effect
# Pf growth 48h – Primary qHTS for delayed death inhibitors of the malarial parasite plastid, 48 hour incubation; 5.9% of 310,000 active; AID 504832, 2011; Potency, µM (doses to about 28.7 µM), without a hit: at the top dose activity change, negative = inhibition, hits mostly inhibitors; P. falciparum luciferase growth in erythrocytes, 48 h; further: potency means the concentration at half of the fitted maximal effect; on the % scale 0 is the no-effect control and ±100 the full control effect
#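 Compounds are pin-transferred into medium, infected erythrocytes (2% hematocrit, 0.1% parasitemia final) are added, and plates sit one parasite generation at 37 C in 5% CO2. Detection reagent is then added and luminescence measured.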
# Pf growth 96h – Primary qHTS for delayed death inhibitors of the malarial parasite plastid, 96 hour incubation; P. falciparum luciferase reporter growth, 96 h; Potency, µM (doses to about 28.7 µM), for the others: top-dose activity change, negative = inhibition, usual class: inhibitors; 6.9% of 320,000 active; further: potency means the concentration at half of the fitted maximal effect; on the % scale 0 is the no-effect control and ±100 the full control effect
#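 Infected RBCs, 2% Hct / 0.05% parasitemia final; luciferase-reporter P. falciparum; cpd 96 h, 37 C, 5% CO2; luciferase detection reagent; luminescence.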
# Shiga toxin inh – A qHTS for Small Molecule Inhibitors of Shiga Toxin | Vero cells, Shiga toxin protein synthesis inhibition reporter | inhibition, % at 38.7 µM | 9.2% of 290,000 active | AID 2315, 2010; in the data active means inhibition mostly above about 28%, no sharp cut-off; inactive means mostly below about 43%; further: 0% is about no effect
# * = called active by the depositor; i = inactive; ? = inconclusive; nt = no result given; [ ] = dose if it differs, or a comment. In the library only some 21% were active in any assay of this set; here they are far more common. Unless noted, the call rests on the fitted dose curve; in most records, active means well fitted curve in the direction sought with a large enough effect; inconclusive means small, poorly fitted or top-dose-only effect, or another doubt; inactive means no such curve, though single readings can be large; an effect the other way counts as inactive or inconclusive.
SMILES,AMA1-RON2 inh,HCV inhibitor,CHX counter,Pf growth 48h,Pf growth 96h,Shiga toxin inh
CN(C(=O)c1ccccc1C(=O)OCC(=O)c1ccc(Br)cc1)c1ccccc1,-21.1%,-24.0%,nt,?,11.7µM*,nt
COc1cccc(-n2c(SCC(=O)Nc3sc4c(c3C(N)=O)CCC4)nc3ccccc3c2=O)c1,9.4%,?,-0.8,4.15µM*,-0.6%,12.1
O=C(Nc1nc2ccccc2n1CCN1CCCCC1)c1ccco1,-7.2%,-8.7%,2.3,3.4%,?,18.7
O=C(Nc1ccc(-c2ccccc2)cc1)c1ccccc1,-7.1%,-11.5%,-3.2,30.6%,?,nt
Cn1nc(C(=O)OCC(=O)Nc2cccc(S(=O)(=O)N3CCCC3)c2)c2ccccc2c1=O,-2.2%,22.3%,-4.9,11.7µM*,-11.9%,-3.9
CCc1nc2ccc(C(=O)NCCN3CCOCC3)cn2c1N(C=O)Cc1ccc(OC)cc1,1.6%,nt,nt,nt,nt,nt
CC(=O)c1cccc(NC(=O)NN2CCN(C)CC2)c1,-0.8%,17.4%,-1.6,7.4%,6.5%,-12.8
CSc1nc(=NC(C)=O)ss1,-11.0%,-0.8%,32.6*,10.4%,5.22µM*,68.4*
Cc1ccc(CCNC(=O)c2cc(S(=O)(=O)N3CCOCC3)cn2C)cc1,2.9%,-16.5%,-1.4,4.7%,-9.3%,-3.1
Cc1cnc(C(=O)OCC(=O)Nc2ccc(Br)c(C)c2)cn1,0.1%,9.6%,nt,-11.7%,10.2%,nt
Oc1ccc(Nc2nc(-c3ccccc3O)nc3ccccc23)cc1,0.0%,11.2µM*,9.9,-15.4%,?,-8.0
Clc1cccc(OCCN2CCCC2)c1,-13.0%,-1.4%,-1.9,-9.4%,100.7%,-13.2
CC(C)N1C(=O)c2ccccc2NC(=O)C1C(=O)NCc1cccc(C(F)(F)F)c1 (stereo unspecified),-2.7%,nt,nt,nt,nt,nt
CCn1cnc2cc(NC(=O)c3ccc(C)cc3)ccc21,-1.8%,-10.3%,44.4*,228.9%,74.6%,49.4*
CC1(C)CC(=O)C2=C(C1)O[C@@]1(CCCCN3C(=O)c4ccccc4C3=O)Cc3ccccc3C2O1,nt,nt,9.3,1.69µM*,1.69µM*,i
Cc1cc(C)c2c(N)c(C(=O)NC3CCCC3)sc2n1,16.1%,-18.1%,20.1*,14.8%,5.8%,70.3*
c1cncc(N=c2scc(-c3cccc4ccccc34)n2CCCn2ccnc2)c1,10.6%[2.32 µM],?,-4.9,9.28µM*,9.28µM*,-18.1
CC1CCN(C(=O)CCl)CC1,-2.7%,-1.7%,-3.9,5.22µM*,5.86µM*,14.5
O=C(NCc1ccccc1)c1cncc(Br)c1,-7.5%,-4.2%,12.6,22.4%,52.0%,3.1
CC(C)C(C(=O)Nc1ccc2c(c1)OCCOCCOCCOCCO2)N1C(=O)c2ccccc2C1=O (stereo unspecified),-7.3%,8.8%,-9.4,-9.8%,-12.9%,-2.6
O=C(NCc1ccccc1)C1CCCN(C(=O)c2ccc(F)cc2)C1 (stereo unspecified),14.8%,-9.7%,nt,-6.1%,-2.3%,nt
Cc1nc2ccc(-c3nc4ccc(N)cc4[nH]3)cc2[nH]1,25.7%,-16.4%,-0.7,?,6.4%,-6.1
COc1ccc(/C=N/NC(=O)c2cccc(O)c2)cc1Cn1nc(C)c([N+](=O)[O-])c1C,-3.5%,?,4.8,?,i,24.2
Cc1cnc(=O)[nH]c1SCc1cccc([N+](=O)[O-])c1,-16.4%,-6.2%,-2.3,2.0%,13.9%,-2.9
Cc1noc(N)c1C(=O)Nc1ccc(C(C)(C)C)cc1,-2.1%,-4.4%,39.6*,292.2%,7.3%,135.8*
CC(C#N)(NC(=O)CN1CCN(S(=O)(=O)c2ccccc2C#N)CC1)C1CC1 (stereo unspecified),11.0%[11.6 µM],-18.8%,nt,-24.5%,?,nt
CC1CCCN(C(=O)Cn2nnc(-c3ccccc3F)n2)C1 (stereo unspecified),9.9%,-0.3%,39.4*,98.8%,0.0%,48.5*

# High-throughput results deposited in PubChem BioAssay by National Center for Advancing Translational Sciences (NCATS).
